Source: the supplement of paper PMC11732987, “Enantioselective OTUD7B fragment discovery through chemoproteomics screening and high-throughput optimisation” (Communications Chemistry, 2025)

Experiments:
Assay in all cases: log2 ratio of Biotin-Ahx-Ub-VS probe labelling (fragment/DMSO); higher = less target engagement (more negative = stronger competition), active = hit call of the paper (q ≤ 0.05, log2 ratio ≤ -1)
Conditions in all cases: compound concentration: 200 uM; treatment time: 3 h
ALG13 = biological target: T1, ALG13 (UniProt Q9NP73)
T1 sequence (whole entry): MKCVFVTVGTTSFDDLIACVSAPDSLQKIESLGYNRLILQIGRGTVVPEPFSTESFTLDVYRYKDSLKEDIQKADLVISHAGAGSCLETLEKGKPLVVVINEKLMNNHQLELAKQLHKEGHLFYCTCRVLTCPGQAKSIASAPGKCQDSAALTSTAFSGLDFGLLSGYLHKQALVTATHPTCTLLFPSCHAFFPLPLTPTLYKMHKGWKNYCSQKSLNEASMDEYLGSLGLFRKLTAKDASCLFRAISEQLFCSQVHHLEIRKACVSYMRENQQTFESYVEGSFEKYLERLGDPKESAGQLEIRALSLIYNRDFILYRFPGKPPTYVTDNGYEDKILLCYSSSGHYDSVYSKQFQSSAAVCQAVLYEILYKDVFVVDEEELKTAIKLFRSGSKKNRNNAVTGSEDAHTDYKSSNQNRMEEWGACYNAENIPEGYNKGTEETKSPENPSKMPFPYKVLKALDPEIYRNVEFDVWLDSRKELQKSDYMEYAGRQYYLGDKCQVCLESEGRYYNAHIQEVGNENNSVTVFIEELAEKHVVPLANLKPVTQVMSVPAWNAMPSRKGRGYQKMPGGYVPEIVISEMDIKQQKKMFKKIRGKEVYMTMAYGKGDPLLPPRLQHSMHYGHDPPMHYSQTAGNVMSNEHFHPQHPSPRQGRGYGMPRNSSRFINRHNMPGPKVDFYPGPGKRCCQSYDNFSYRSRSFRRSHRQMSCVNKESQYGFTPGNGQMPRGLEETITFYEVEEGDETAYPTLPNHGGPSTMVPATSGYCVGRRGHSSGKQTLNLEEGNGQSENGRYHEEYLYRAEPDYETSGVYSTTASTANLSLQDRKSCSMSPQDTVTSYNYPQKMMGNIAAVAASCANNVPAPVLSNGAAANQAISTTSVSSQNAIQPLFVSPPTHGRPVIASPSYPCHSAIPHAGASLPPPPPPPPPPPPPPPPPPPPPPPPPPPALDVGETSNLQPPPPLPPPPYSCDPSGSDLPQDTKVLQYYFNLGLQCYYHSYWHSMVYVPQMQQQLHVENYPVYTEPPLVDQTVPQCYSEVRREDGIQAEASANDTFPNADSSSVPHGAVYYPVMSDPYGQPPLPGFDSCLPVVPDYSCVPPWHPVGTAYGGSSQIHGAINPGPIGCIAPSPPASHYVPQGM
Summary of the method: (§1)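 Each value is an average log2 ratio of fragment to vehicle, tested by unpaired t-test. The underlying Spectronaut label-free quantities were global-median-normalised, and only proteins with ≥2 unique peptides were included. Triplicate HEK293T lysate samples (495 µg) were exposed to fragment at 200 µM or vehicle for 3 h, then to Biotin-Ahx-Ub-VS at 0.5 µM final for 1 h, before NeutrAvidin enrichment of labelled DUBs, LysC and trypsin digestion, and diaPASEF LC-MS/MS.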

ATXN3 = ATXN3 (UniProt P54252)
Summary of the method: as §1

BAP1 = biological target: T2, BAP1 (UniProt Q92560)
T2 sequence (whole entry): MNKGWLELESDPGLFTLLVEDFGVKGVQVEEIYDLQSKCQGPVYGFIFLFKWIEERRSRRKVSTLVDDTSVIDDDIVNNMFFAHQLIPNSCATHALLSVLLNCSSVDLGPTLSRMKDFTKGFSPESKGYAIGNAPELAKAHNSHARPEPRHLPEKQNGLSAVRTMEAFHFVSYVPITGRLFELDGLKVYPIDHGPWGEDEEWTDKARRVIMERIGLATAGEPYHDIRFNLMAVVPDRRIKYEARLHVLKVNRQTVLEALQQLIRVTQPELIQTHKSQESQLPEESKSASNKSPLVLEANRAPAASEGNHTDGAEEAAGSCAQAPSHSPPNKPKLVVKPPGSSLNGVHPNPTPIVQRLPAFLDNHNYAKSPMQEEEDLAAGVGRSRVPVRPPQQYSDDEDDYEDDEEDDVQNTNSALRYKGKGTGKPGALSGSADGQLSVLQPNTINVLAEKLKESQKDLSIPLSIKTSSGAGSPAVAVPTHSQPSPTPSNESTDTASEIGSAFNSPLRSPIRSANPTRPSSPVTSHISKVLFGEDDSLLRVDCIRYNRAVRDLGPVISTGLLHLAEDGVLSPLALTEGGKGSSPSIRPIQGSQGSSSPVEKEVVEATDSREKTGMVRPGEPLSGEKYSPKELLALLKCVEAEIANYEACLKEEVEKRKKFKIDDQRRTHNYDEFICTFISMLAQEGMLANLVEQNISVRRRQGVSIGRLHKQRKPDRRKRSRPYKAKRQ
Summary of the method: as §1

EIF3F = EIF3F (UniProt O00303)
Summary of the method: as §1

EIF3H = EIF3H (UniProt O15372)
Summary of the method: as §1

FAM105A = biological target: T3, FAM105A (UniProt Q9NUU6)
T3 sequence (whole entry): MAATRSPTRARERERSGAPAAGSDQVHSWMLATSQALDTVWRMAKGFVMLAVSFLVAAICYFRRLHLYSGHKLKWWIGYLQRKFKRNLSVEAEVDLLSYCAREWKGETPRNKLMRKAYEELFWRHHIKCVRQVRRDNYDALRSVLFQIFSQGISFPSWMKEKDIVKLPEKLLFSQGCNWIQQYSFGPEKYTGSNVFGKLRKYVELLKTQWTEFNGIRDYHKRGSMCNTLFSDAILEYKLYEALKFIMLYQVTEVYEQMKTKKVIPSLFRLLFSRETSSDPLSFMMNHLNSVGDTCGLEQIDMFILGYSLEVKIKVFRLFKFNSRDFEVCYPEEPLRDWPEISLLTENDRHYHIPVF
Summary of the method: as §1

OTUB1 = OTUB1 (UniProt Q96FW1)
Summary of the method: as §1

OTUD4 = biological target: T4, OTUD4 (UniProt Q01804)
T4 sequence (whole entry): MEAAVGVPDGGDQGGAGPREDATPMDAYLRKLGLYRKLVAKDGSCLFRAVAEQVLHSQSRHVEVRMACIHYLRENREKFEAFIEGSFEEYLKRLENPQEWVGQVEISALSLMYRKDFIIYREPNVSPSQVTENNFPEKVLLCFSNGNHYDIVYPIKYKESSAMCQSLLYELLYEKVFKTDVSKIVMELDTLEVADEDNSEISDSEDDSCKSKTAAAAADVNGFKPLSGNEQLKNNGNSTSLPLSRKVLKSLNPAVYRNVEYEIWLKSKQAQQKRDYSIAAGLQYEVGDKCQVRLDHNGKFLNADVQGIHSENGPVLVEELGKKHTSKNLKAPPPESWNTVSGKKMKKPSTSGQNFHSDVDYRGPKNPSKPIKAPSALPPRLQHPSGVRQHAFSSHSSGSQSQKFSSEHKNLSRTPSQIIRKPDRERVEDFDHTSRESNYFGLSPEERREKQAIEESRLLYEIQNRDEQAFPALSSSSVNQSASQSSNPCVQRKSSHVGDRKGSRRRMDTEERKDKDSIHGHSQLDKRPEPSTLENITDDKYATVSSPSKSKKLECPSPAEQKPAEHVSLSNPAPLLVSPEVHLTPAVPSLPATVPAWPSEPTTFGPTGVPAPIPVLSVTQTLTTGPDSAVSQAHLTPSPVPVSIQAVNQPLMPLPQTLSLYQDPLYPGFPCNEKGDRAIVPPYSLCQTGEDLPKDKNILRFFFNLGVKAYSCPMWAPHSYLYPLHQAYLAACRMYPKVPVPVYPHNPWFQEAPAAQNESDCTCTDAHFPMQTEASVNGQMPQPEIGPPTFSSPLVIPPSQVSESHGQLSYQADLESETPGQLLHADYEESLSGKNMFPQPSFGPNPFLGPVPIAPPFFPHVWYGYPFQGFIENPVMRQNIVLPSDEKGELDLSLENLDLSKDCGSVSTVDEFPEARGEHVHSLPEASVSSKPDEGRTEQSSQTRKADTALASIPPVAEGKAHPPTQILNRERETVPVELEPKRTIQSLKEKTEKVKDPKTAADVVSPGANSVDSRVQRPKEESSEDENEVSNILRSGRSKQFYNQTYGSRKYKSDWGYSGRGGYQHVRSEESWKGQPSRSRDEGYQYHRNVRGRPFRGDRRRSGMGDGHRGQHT
Summary of the method: as §1

OTUD5 = biological target: T5, OTUD5 (UniProt Q96G74)
T5 sequence (whole entry): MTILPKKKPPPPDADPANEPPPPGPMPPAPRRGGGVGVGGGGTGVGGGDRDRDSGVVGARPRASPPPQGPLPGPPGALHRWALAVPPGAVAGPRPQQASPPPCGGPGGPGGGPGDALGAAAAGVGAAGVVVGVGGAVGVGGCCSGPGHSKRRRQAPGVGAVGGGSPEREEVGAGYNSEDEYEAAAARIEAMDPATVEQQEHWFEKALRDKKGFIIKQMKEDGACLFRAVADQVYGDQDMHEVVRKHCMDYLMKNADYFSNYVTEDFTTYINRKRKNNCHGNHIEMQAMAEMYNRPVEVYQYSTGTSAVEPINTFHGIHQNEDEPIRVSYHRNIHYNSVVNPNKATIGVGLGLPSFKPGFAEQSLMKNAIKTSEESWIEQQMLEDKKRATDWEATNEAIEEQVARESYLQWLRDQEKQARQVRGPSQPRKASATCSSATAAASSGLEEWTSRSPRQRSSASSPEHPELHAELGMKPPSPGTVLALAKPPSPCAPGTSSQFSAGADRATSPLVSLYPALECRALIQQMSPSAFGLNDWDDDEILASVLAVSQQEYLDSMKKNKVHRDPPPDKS
Summary of the method: as §1

Measured: log2 ratio of Biotin-Ahx-Ub-VS probe labelling

Chain of EIF3H (O15372 whole entry): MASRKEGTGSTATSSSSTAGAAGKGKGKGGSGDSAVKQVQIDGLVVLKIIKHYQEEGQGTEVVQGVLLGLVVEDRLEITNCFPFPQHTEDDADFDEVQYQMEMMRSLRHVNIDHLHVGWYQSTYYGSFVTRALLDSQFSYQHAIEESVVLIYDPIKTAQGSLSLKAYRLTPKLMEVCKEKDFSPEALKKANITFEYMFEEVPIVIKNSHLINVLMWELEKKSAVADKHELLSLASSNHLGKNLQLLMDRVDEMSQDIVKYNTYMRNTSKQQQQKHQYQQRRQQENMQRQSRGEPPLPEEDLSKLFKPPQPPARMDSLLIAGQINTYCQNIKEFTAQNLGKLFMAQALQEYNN
Chain of EIF3F (O00303 whole entry): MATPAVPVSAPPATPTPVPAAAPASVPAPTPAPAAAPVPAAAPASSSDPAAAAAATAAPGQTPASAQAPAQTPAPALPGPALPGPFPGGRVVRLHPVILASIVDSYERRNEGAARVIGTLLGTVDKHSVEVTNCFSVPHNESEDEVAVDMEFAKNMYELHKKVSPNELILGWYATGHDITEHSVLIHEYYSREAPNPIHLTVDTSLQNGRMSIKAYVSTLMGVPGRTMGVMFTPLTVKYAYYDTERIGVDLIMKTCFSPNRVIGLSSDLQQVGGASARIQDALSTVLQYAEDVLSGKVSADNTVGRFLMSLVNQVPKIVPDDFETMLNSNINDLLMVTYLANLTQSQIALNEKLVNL
Chain of OTUB1 (Q96FW1 whole entry): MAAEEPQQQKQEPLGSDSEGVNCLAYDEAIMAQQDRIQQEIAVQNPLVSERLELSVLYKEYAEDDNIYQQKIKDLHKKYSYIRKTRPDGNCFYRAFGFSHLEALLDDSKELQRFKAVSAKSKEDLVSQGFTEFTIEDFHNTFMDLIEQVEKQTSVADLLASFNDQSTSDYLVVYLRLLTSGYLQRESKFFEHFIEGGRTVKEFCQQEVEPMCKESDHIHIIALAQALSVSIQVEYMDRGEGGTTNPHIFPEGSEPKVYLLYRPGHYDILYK
Chain of ATXN3 (P54252 whole entry): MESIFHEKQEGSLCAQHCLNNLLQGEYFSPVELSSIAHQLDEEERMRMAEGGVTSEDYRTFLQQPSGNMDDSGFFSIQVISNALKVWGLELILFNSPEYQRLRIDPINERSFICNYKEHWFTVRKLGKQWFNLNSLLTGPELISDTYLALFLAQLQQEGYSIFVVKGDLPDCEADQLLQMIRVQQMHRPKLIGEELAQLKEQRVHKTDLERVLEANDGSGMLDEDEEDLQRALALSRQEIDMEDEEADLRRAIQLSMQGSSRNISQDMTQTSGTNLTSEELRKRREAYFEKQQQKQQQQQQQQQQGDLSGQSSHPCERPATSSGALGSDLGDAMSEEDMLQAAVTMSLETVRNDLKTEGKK

CN(CCC(O)c1ccc(Br)cc1)C(=O)CCl (centres undefined)
active: BAP1 -2.04
inactive: ALG13 -0.222 | ATXN3 -0.473 | EIF3F -0.372 | EIF3H 0.178 | FAM105A 0.138 | OTUB1 -0.231 | OTUD4 -0.192 | OTUD5 -0.354
